Laboratory results taken from the supplement of paper PMC10849652.
The full data set covers some 7,900 targets. This sample favours those with a hit. About 0.6% of all pairs of compound and target were hits.

Experiments:
Experiment in all cases: log2 fold change, soluble protein after heating vs DMSO (PISA); higher = thermal stabilisation; K562 cells, 10 uM, 30 min; active = over 0.2 and 3.5 SD of the protein, either way, in both replicates (recomputed)
[1] = compound: NC(=O)Nc1cc(-c2cccc(F)c2)sc1C(=O)N[C@H]1CCCNC1
Outline: (§1)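 Aliquots of K562 cells (2×10^6 cells/mL) treated with 10 μM compound for 30 min were heated for 3 min over 48°C-58°C. After pooling and extraction in PBS with 0.5% NP-40 at 4°C, soluble protein from a 21,000xg, 90 min spin was quantified by TMTpro 16plex LC-MS/MS with channel sums equalised. Thermal stability is expressed against control samples, from duplicates, as a log2 fold change.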

[2] = compound: NC(=O)c1cnc(N[C@@H]2CCCC[C@@H]2N)nc1Nc1cccc(-n2nccn2)c1
Outline: as §1

[3] = compound: NC1(c2ccc(-c3nc4ccn5c(=O)[nH]nc5c4cc3-c3ccccc3)cc2)CCC1
Outline: as §1

[4] = compound: NCC(=O)Nc1ccc(-n2nc(C(F)(F)F)cc2-c2ccc3c(ccc4ccccc43)c2)cc1
Outline: as §1

entinostat = compound: Nc1ccccc1NC(=O)c1ccc(CNC(=O)OCc2cccnc2)cc1 [entinostat]
Outline: as §1

vorinostat = compound: O=C(CCCCCCC(=O)Nc1ccccc1)NO [vorinostat]
Outline: as §1

citarinostat = compound: O=C(CCCCCCNC(=O)c1cnc(N(c2ccccc2)c2ccccc2Cl)nc1)NO [citarinostat]
Outline: as §1

silmitasertib = compound: O=C(O)c1ccc2c(c1)nc(Nc1cccc(Cl)c1)c1ccncc12 [silmitasertib]
Outline: as §1

[5] = compound: O=C1NC(=O)C(c2cnc3ccccn23)=C1c1cn2c3c(cc(F)cc13)CN(C(=O)N1CCCCC1)CC2
Outline: as §1

[6] = compound: c1cc(OCCN2CCCCC2)cc(-c2n[nH]c3ccc(-c4nnc[nH]4)cc23)c1
Outline: as §1

Measured: log2 fold change

PRUNE1 (UniProt Q86TP1)
UniProt Q86TP1, sequence (Q86TP1 whole entry, looked up): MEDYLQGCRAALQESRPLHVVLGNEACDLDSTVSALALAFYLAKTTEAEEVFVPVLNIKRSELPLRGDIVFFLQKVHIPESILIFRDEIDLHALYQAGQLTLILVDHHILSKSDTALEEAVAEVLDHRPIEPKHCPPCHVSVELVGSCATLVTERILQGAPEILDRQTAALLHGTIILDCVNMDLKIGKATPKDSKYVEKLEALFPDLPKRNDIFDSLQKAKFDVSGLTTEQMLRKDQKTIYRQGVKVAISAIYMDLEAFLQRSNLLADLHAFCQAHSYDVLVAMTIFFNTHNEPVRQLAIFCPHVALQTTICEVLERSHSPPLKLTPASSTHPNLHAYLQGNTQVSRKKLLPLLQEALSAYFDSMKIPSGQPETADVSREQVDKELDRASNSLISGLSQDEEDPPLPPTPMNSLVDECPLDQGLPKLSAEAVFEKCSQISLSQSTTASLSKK
inactive: [1] -0.004 | [2] -0.012 | [3] -0.179 | [4] 0.052 | entinostat 0.041 | vorinostat 0.04 | citarinostat 0.006 | silmitasertib 0.138 | [5] -0.107 | [6] 0.018

PDCD4 (UniProt Q53EL6)
inactive: [1] -0.001 | [2] 0.011 | [3] -0.087 | [4] -0.064 | entinostat -0.044 | vorinostat 0.042 | citarinostat 0.059 | silmitasertib 0.145 | [5] -0.041 | [6] 0.092

PEX13 (UniProt Q92968)
inactive: [1] -0.03 | [2] -0.086 | [3] -0.101 | [4] -0.034 | entinostat -0.051 | vorinostat -0.195 | citarinostat 0.023 | silmitasertib 0.025 | [5] 0.026 | [6] -0.015

PHKA2 (UniProt P46019)
inactive: [1] 0.013 | [2] -0.112 | [3] -0.157 | [4] 0.005 | entinostat 0.13 | vorinostat 0.04 | citarinostat -0.046 | silmitasertib 0.001 | [5] -0.013 | [6] 0.065

PEX11B (UniProt O96011)
inactive: [1] 0.095 | [2] 0.052 | [3] -0.03 | [4] 0.073 | entinostat 0.047 | vorinostat 0.049 | citarinostat 0.114 | silmitasertib -0.031 | [5] 0.035 | [6] 0.024

PIK3R1 (UniProt P27986)
inactive: [1] -0.08 | [2] -0.056 | [3] -0.016 | [4] -0.021 | entinostat -0.026 | vorinostat 0.029 | citarinostat 0.007 | silmitasertib -0.013 | [5] 0.028 | [6] 0.126

PISD (UniProt Q9UG56)
UniProt Q9UG56, sequence (Q9UG56 whole entry, looked up): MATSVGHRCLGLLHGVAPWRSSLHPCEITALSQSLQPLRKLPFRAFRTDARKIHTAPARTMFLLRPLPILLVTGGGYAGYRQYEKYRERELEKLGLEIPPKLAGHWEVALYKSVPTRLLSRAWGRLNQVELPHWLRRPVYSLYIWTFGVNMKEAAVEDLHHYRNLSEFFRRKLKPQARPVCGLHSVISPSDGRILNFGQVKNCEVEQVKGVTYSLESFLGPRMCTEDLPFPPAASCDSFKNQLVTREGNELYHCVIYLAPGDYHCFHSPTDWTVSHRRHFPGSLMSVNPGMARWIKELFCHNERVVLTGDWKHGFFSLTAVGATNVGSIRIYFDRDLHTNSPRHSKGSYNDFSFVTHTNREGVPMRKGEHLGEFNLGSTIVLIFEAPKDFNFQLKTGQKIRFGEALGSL
inactive: [1] 0.023 | [2] 0.019 | [3] -0.009 | [4] 0.045 | entinostat -0.047 | vorinostat 0.069 | citarinostat 0.035 | silmitasertib -0.019 | [5] -0.097 | [6] -0.006

PRPF40A (UniProt O75400)
inactive: [1] -0.014 | [2] -0.001 | [3] 0 | [4] -0.062 | entinostat 0.114 | vorinostat 0.048 | citarinostat 0.079 | silmitasertib -0.038 | [5] 0.003 | [6] -0.067

POMP (UniProt Q9Y244)
inactive: [1] 0.106 | [2] 0.039 | [3] -0.029 | [4] -0.024 | entinostat 0.05 | vorinostat -0.066 | citarinostat 0.026 | silmitasertib 0.022 | [5] -0.022 | [6] -0.01

PRKAA1 isoform 2 (UniProt Q13131)
inactive: [1] -0.141 | [2] -0.009 | [3] -0.049 | [4] -0.007 | entinostat 0.002 | vorinostat 0.052 | citarinostat 0.044 | silmitasertib -0.006 | [5] -0.007 | [6] -0.056

PIP4K2B (UniProt P78356)
inactive: [1] 0.06 | [2] 0.083 | [3] -0.053 | [4] 0.118 | entinostat 0.096 | vorinostat 0.053 | citarinostat -0.009 | silmitasertib 0.202 | [5] 0.044 | [6] 0.069

PSMB4 (UniProt P28070)
inactive: [1] 0.029 | [2] -0.01 | [3] 0.068 | [4] 0.01 | entinostat -0.036 | vorinostat -0.019 | citarinostat 0.008 | silmitasertib 0.002 | [5] 0.022 | [6] -0.014

PSMC1 (UniProt P62191)
inactive: [1] 0.011 | [2] 0.029 | [3] 0.014 | [4] 0.043 | entinostat -0.013 | vorinostat -0.013 | citarinostat -0.032 | silmitasertib 0.001 | [5] 0.026 | [6] -0.047

PLCG1 isoform 2 (UniProt P19174)
inactive: [1] 0.01 | [2] -0.193 | [3] -0.197 | [4] -0.109 | entinostat 0.04 | vorinostat -0.003 | citarinostat 0.059 | silmitasertib 0.01 | [5] 0 | [6] -0.066

PC (UniProt P11498)
inactive: [1] -0.025 | [2] 0.027 | [3] -0.084 | [4] 0.004 | entinostat -0.003 | vorinostat -0.044 | citarinostat 0.053 | silmitasertib -0.122 | [5] -0.099 | [6] 0.112

PCBP2 (UniProt F8VRH0)
inactive: [1] 0.187 | [2] -0.017 | [3] -0.175 | [4] 0.013 | entinostat 0.051 | vorinostat 0.247 | citarinostat 0.006 | silmitasertib -0.105 | [5] 0.144 | [6] -0.01

PLBD1 (UniProt Q6P4A8)
inactive: [1] 0.008 | [2] -0.061 | [3] -0.076 | [4] -0.039 | entinostat 0.008 | vorinostat -0.038 | citarinostat -0.018 | silmitasertib 0.003 | [5] -0.027 | [6] 0.409

PPP4R3B (UniProt Q5MIZ7)
UniProt Q5MIZ7, sequence (Q5MIZ7 whole entry, looked up): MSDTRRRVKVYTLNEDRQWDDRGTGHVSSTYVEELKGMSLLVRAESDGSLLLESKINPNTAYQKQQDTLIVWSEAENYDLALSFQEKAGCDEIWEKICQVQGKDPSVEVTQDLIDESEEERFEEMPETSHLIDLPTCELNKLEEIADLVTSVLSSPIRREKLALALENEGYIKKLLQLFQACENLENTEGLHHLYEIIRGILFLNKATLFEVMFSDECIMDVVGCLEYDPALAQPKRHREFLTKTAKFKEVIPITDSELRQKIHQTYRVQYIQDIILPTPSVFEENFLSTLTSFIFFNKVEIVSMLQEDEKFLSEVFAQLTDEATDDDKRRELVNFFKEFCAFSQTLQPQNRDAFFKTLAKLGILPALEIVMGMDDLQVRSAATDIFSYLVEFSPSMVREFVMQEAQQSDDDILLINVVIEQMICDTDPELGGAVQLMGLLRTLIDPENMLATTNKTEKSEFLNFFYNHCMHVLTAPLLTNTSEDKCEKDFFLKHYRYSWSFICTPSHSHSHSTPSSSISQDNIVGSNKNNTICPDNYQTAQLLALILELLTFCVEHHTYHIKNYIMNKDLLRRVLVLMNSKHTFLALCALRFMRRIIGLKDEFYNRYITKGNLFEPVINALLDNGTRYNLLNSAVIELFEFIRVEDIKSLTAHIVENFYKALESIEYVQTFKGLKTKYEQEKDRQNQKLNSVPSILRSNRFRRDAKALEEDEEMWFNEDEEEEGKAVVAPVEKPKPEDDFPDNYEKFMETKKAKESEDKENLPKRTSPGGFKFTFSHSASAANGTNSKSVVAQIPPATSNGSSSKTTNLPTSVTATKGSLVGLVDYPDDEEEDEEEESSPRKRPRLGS
inactive: [1] -0.068 | [2] -0.082 | [3] -0.069 | [4] -0.079 | entinostat 0.047 | vorinostat 0.089 | citarinostat 0.086 | silmitasertib 0.077 | [5] -0.1 | [6] 0.087

PRKAR2B (UniProt P31323)
inactive: [2] -0.152 | [3] -0.223 | [4] 0.016 | entinostat 0.027 | vorinostat 0.112 | citarinostat 0.078 | silmitasertib 0.008 | [5] -0.003 | [6] -0.013
active: [1] -0.964

PRKAR1B (UniProt P31321)
inactive: [1] 0.001 | [2] 0.085 | [3] 0.129 | [4] 0.045 | entinostat -0.015 | vorinostat -0.031 | citarinostat 0 | silmitasertib 0.07 | [5] 0.024 | [6] -0.142

PSMD12 (UniProt O00232)
UniProt O00232, sequence (O00232 whole entry, looked up): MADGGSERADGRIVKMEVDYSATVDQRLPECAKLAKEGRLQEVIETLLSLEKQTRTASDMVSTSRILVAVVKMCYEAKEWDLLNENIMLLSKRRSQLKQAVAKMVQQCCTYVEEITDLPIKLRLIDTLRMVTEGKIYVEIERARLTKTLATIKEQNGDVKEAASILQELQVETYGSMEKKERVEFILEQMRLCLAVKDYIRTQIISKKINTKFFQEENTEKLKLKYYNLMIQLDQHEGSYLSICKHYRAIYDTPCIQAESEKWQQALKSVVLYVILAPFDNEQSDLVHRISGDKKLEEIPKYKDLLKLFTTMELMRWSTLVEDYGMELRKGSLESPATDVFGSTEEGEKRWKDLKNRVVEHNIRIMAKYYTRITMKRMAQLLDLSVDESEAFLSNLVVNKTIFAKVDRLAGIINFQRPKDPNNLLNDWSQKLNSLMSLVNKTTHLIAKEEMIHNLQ
inactive: [1] -0.001 | [2] 0.019 | [3] -0.061 | [4] 0.05 | entinostat 0.001 | vorinostat 0.003 | citarinostat -0.012 | silmitasertib -0.024 | [5] 0.045 | [6] -0.09

PKM isoform 2 (UniProt P14618)
UniProt P14618, sequence (P14618 whole entry, looked up): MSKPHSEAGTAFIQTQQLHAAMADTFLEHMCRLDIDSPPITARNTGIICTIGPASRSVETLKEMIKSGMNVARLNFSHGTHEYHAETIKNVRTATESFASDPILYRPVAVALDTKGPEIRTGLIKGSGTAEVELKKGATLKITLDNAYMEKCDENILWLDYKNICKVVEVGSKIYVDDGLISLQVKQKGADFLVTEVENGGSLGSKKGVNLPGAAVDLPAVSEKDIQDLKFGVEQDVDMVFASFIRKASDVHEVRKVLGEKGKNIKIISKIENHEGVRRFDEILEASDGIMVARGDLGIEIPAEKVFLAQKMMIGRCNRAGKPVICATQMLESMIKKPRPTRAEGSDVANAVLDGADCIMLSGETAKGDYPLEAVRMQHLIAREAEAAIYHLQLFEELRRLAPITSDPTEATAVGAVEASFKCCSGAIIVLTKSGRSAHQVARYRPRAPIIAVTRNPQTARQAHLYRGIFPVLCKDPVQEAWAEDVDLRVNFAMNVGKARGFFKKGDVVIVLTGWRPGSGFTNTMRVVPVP
inactive: [1] 0.123 | [2] 0.175 | [3] -0.063 | [4] 0.116 | entinostat 0.05 | vorinostat -0.195 | citarinostat -0.075 | silmitasertib -0.052 | [5] 0.043 | [6] -0.093

PRPF31 (UniProt Q8WWY3)
UniProt Q8WWY3, sequence (Q8WWY3 whole entry, looked up): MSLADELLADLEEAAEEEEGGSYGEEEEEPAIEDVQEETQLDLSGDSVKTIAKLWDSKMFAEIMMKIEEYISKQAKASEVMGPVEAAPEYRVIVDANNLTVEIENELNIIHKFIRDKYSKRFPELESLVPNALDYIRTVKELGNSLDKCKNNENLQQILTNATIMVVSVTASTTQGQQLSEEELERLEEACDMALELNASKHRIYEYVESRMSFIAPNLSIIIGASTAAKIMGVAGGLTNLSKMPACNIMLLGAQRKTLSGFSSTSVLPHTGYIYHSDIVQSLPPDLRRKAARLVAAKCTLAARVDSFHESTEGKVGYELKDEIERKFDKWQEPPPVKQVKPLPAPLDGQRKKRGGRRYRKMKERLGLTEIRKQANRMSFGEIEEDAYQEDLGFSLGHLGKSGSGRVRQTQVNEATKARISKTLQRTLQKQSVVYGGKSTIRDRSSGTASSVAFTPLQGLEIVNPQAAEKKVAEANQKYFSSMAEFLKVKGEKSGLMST
inactive: [1] -0.076 | [2] -0.138 | [3] -0.241 | [4] -0.065 | entinostat 0.071 | vorinostat 0.182 | citarinostat 0.042 | silmitasertib -0.038 | [5] -0.194 | [6] -0.038

PDCD6IP (UniProt Q8WUM4)
UniProt Q8WUM4, sequence (Q8WUM4 whole entry, looked up): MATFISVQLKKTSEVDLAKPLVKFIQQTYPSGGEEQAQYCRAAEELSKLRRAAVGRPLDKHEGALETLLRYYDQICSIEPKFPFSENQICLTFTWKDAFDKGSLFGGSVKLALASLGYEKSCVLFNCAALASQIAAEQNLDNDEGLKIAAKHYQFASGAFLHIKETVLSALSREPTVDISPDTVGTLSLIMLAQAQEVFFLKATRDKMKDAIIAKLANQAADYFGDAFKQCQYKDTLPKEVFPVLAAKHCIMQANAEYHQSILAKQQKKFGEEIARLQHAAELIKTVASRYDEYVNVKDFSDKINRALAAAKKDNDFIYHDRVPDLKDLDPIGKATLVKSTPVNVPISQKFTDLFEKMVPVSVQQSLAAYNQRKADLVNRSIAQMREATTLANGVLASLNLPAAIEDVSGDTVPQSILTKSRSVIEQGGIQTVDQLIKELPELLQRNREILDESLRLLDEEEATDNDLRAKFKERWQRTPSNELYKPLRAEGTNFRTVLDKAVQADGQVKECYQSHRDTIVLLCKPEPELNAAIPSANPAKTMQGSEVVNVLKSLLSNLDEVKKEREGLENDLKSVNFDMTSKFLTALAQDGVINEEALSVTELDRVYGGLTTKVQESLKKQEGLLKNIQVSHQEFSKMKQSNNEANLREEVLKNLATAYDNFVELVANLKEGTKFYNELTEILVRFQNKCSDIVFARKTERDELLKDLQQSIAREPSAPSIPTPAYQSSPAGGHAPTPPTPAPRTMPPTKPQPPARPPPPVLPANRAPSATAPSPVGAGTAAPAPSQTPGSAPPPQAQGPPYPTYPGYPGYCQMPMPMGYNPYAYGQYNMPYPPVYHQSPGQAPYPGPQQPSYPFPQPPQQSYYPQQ
inactive: [1] -0.055 | [2] -0.1 | [3] -0.186 | [4] -0.103 | entinostat 0.149 | vorinostat 0.186 | citarinostat 0.113 | silmitasertib 0.094 | [5] -0.009 | [6] 0

PTPA (UniProt Q15257)
UniProt Q15257, sequence (Q15257 whole entry, looked up): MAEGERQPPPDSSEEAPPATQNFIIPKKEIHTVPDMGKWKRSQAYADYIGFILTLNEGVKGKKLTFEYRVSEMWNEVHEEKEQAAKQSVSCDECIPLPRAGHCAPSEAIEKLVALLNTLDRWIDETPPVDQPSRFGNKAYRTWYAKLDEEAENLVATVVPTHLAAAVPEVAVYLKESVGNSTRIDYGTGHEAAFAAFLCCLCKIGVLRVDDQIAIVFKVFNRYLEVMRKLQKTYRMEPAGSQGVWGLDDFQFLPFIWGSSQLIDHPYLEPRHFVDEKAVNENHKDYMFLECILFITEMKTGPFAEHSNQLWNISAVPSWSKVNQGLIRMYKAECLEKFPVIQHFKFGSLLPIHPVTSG
inactive: [1] -0.022 | [2] 0.001 | [3] -0.021 | [4] 0.028 | entinostat 0 | vorinostat 0.004 | citarinostat 0.028 | silmitasertib -0.027 | [5] -0.021 | [6] -0.015

POLR3K (UniProt Q9Y2Y1)
inactive: [1] 0.045 | [2] 0.007 | [3] 0.057 | [4] 0.057 | entinostat 0.009 | vorinostat -0.003 | citarinostat -0.025 | silmitasertib 0.013 | [5] -0.028 | [6] 0.025

PSMD13 (UniProt Q9UNM6)
inactive: [1] -0.049 | [2] 0.015 | [3] -0.044 | [4] 0.006 | entinostat -0.018 | vorinostat 0.001 | citarinostat -0.017 | silmitasertib 0.033 | [5] 0.044 | [6] -0.108

PPIL2 (UniProt Q13356)
UniProt Q13356, sequence (Q13356 whole entry, looked up): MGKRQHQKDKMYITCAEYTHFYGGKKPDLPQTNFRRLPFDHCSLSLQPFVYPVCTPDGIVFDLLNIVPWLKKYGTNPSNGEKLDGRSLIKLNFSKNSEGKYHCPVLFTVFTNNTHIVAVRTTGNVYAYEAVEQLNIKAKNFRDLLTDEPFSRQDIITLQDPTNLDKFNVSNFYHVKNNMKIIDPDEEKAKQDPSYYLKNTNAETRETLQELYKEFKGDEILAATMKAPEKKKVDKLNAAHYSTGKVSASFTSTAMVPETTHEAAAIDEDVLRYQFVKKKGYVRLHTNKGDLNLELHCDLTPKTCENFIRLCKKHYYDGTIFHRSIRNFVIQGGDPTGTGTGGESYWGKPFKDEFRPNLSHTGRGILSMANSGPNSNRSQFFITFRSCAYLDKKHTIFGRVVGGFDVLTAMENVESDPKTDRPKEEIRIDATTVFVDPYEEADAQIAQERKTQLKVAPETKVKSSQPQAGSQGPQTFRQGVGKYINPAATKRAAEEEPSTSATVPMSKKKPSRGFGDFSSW
inactive: [1] -0.069 | [2] -0.058 | [3] -0.077 | [4] -0.1 | entinostat 0.059 | vorinostat 0.063 | citarinostat 0.065 | silmitasertib 0.083 | [5] -0.07 | [6] -0.014

PUF60 (UniProt Q9UHX1)
inactive: [1] -0.112 | [2] -0.029 | [3] -0.035 | [4] -0.132 | entinostat 0.049 | vorinostat 0.028 | citarinostat 0.079 | silmitasertib -0.098 | [5] -0.025 | [6] -0.092

PPT2 isoform 3 (UniProt Q9UMR5)
inactive: [1] 0.035 | [2] 0.008 | [3] -0.15 | [4] 0.017 | entinostat 0.02 | vorinostat 0.063 | citarinostat 0.015 | silmitasertib 0.018 | [5] 0.029 | [6] 0.034
